SMILES strings stand for the structures.

The species entered for one assay is Homo sapiens. Put plainly: To identify inhibition of the IFN signalling (Jak-Stat) pathway via expression of an eGFP reporter gene under the control of an IFN-stimulated response element (ISRE) containing MxA promoter. The format is functional. More on the design: scale not given: direction of the effect not stated beside the values. Particulars: 30 µM. On the technique in general: Reporter assays use an easily measured gene product as a stand-in for the process of interest.
For the compound `Cc1nc(C2CCCN2CC(=O)N(Cc2ccsc2)C2CC2)no1` (stereo not drawn), the Percent Effect worked out at 25.6%.
With `CC(C)S(=O)(=O)N1CCC(c2cc3n(n2)[C@@H](C(F)(F)F)C[C@@H](C)N3)C1` (stereo partly drawn), the Percent Effect amounted to 9.18%.
As to `O=C(CSCC1CC1)N1CCCC(c2nccn2Cc2ccncc2)C1` (stereo not drawn), the Percent Effect was -2.75%.
With `CC(=O)N1CCCN(c2nccc(-c3cn(C)nc3C)n2)CC1`, the Percent Effect was -1.59%.
On to `COc1ccc(C2CCCN2S(=O)(=O)N(C)CC(C)C)cc1` (stereo not drawn), for which the Percent Effect was -1.6%.
The same measure, in the same setting: with `Cc1cccc2[nH]c(C3CCN(C(=O)c4ccnn4C)CC3)nc12` the figure was 2.04%.
On the same count and under the same terms, with `Cc1nc(CN2CCc3nn(C(C)C)c(=O)cc3C2)oc1C` the figure was -4.72%; with `COc1cc(CNC(=O)NCc2c(C)cc(C)[nH]c2=O)ccc1C`, 6.94%; with `Fc1cccc(-c2nc(CN3CCOC(Cn4cccn4)C3)co2)c1` (stereo not drawn), -1.08%.
Same read-out and setting: with `O=C([C@@H]1CC[C@@H]2[C@@H](CCN2Cc2ccoc2)O1)N1CCCC1` the figure was -10.1%.
`Cn1cccc1C(=O)N1CCC2(CC1)CN(c1ccccn1)CCO2`: the Percent Effect amounted to 6.16%.
As to `CCc1ccc(NS(=O)(=O)CC2=NC(=O)n3cccc3C2=O)cc1`, the Percent Effect stood at 0.554%.
Same read-out and setting: with `CC(=O)c1ccc(OCC(=O)NC(C)CCc2ccco2)cc1` (stereo not drawn) the figure was 6.38%; with `CN(C)CC(=O)N1CCCC2(CCC(=O)N(CCc3c[nH]cn3)C2)C1` (stereo not drawn), -2.33%; with `N#Cc1cccc(S(=O)(=O)N2CCCCC2CCN2CCCC2=O)c1` (stereo not drawn), -12.8%.
Turning to `O=C(NCC(O)c1ccc(F)c(F)c1)c1cccnc1O` (stereo not drawn), the Percent Effect came out at 3.44%.
The same measure, in the same setting: with `Cc1cccc(CN2C(=O)CC[C@@H]3[C@H]2CCN3Cc2ccc(C)s2)n1` the figure was 6.8%; with `CC(=O)N1CC[C@H]2OCC[C@@]2(C(=O)NCc2ccco2)C1`, -5.97%.
`CSC(C)(C)CNC(=O)NC1CCN(C)CC1`: the Percent Effect was 21.1%.
Consider `CN(Cc1ncc(-c2ccccc2)o1)CC1CCCN1c1cccnn1` (stereo not drawn), for which the Percent Effect was -9.54%.
On the same count and under the same terms, for `Cc1noc([C@H]2C[C@@H]3CCN(CC4CC4)C[C@H]3O2)n1` the value was 4.2%; for `O=C(O)c1cc2c(nc1O)CC(c1cccc(Cl)c1)CC2=O` (stereo not drawn), 1.57%; for `COCCCC(=O)NS(=O)(=O)c1ccc2c(c1)OCCCO2`, 0.992%.
With `Cc1nn(C)c(Cl)c1CNCc1cccnc1N1CCOCC1`, the Percent Effect amounted to 3.88%.
For the compound `CN(Cc1ccc(F)cc1)CC1(O)CCCN(CC(C)(C)C)C1=O` (stereo not drawn), the Percent Effect amounted to 1.55%.
As to `CN(CC(=O)N1CCC(Oc2ccccc2)CC1)c1cnccn1`, the Percent Effect worked out at 18.1%.
For `CC(=O)N1CCn2c(COCc3csc(C)n3)cnc2C1C` (stereo not drawn), the Percent Effect worked out at 7.41%.
As to `Cc1cc(C)c(CNC(=O)N2CCCC2C(N)=O)c(=O)[nH]1` (stereo not drawn), the Percent Effect was 11.6%.
As for `Cc1ccc(N2CCCC(NCC(=O)NCC3CC3)C2)nn1` (stereo not drawn), the Percent Effect is -5.61%.
Consider `O=C1CC(c2ccc(F)c(F)c2)c2snc(C(=O)O)c2N1` (stereo not drawn), for which the Percent Effect was -4.84%.
On to `Cc1nc(-c2ccccc2)sc1C(=O)NCCNc1ncccn1`, for which the Percent Effect amounted to 8.09%.
For `CNS(=O)(=O)c1cccc(CNC(=O)c2c(C)nn(C)c2C)c1`, the Percent Effect was determined as 30.5%.
`Clc1ccc(CN2CCCC(Cn3cncn3)C2)c2ncccc12` (stereo not drawn): the Percent Effect was -2.35%.
Still for that read-out and setting: with `CCN(CC)Cc1cn2c(n1)CN(C(=O)c1cnccn1)CC2` the figure was -5.71%; with `CN(C)C(=O)[C@H]1C[C@@H]2CN(S(=O)(=O)Cc3ccccc3)C[C@H]1O2`, -3.98%.
For the compound `CCc1nc(C2CCCN(C(=O)c3cccc4cn[nH]c34)C2)no1` (stereo not drawn), the Percent Effect is 19.4%.
Turning to `CC(C(=O)NCCOc1ccc2c(c1)OCO2)n1cncn1` (stereo not drawn), the Percent Effect is -12.4%.
On the same count and under the same terms, for `CC(C)OCCCNC(=O)CN1CCC(N2CCN(C)C2=O)CC1` the value was -2.11%; for `CN(C)c1nc2c(c(=O)[nH]1)CCN(C(=O)c1cccc3nccnc13)C2`, 29.3%.

Another assay concerns the target T1, Tyrosyl-tRNA synthetase, putative (Trypanosoma cruzi (strain CL Brener)) (UniProt Q4DSP6).
T1 sequence (whole entry): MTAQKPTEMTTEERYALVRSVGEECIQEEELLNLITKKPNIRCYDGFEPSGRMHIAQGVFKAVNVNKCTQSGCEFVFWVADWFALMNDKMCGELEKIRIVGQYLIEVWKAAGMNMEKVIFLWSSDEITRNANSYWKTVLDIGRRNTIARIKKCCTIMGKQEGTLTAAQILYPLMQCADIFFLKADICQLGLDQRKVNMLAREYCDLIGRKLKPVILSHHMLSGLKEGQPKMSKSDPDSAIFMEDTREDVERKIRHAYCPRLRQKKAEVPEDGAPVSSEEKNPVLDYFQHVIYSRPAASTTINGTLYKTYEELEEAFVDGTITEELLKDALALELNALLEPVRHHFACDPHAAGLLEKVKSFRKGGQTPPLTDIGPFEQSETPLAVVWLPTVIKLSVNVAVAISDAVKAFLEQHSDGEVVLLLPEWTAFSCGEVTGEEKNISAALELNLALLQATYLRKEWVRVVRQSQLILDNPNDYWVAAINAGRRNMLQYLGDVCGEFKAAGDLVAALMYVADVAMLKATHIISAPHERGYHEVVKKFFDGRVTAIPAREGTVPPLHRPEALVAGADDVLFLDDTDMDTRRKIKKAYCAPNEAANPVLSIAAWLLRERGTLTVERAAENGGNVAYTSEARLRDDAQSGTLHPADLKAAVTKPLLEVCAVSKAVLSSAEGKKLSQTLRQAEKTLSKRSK
Put plainly: Trypanosoma cruzi tyrosyl tRNA synthetase (TcYRS) _High Tyrosine SOP. The format is functional. To be noted: 30 µM. More on the design: scale not given: in the data most compounds retested in dose-response had high values.
With `Cc1nc(C2CCCN2CC(=O)N(Cc2ccsc2)C2CC2)no1` (stereo not drawn), the Percent Effect was 14.8%.
`CC(C)S(=O)(=O)N1CCC(c2cc3n(n2)[C@@H](C(F)(F)F)C[C@@H](C)N3)C1` (stereo partly drawn): the Percent Effect is 4.25%.
The same measure, in the same setting: for `O=C(CSCC1CC1)N1CCCC(c2nccn2Cc2ccncc2)C1` (stereo not drawn) the value was 3.16%; for `CC(=O)N1CCCN(c2nccc(-c3cn(C)nc3C)n2)CC1`, 0.546%; for `COc1ccc(C2CCCN2S(=O)(=O)N(C)CC(C)C)cc1` (stereo not drawn), -5.26%.
In the case of `Cc1cccc2[nH]c(C3CCN(C(=O)c4ccnn4C)CC3)nc12`, the Percent Effect is 9.68%.
Regarding `Cc1nc(CN2CCc3nn(C(C)C)c(=O)cc3C2)oc1C`, the Percent Effect is -3.45%.
On to `COc1cc(CNC(=O)NCc2c(C)cc(C)[nH]c2=O)ccc1C`, for which the Percent Effect is 2.45%.
For the compound `Fc1cccc(-c2nc(CN3CCOC(Cn4cccn4)C3)co2)c1` (stereo not drawn), the Percent Effect is 7.39%.
With `O=C([C@@H]1CC[C@@H]2[C@@H](CCN2Cc2ccoc2)O1)N1CCCC1`, the Percent Effect amounted to 7.53%.
Take `Cn1cccc1C(=O)N1CCC2(CC1)CN(c1ccccn1)CCO2`: the Percent Effect was -2.15%.
For the compound `CCc1ccc(NS(=O)(=O)CC2=NC(=O)n3cccc3C2=O)cc1`, the Percent Effect was -8.47%.
As to `CC(=O)c1ccc(OCC(=O)NC(C)CCc2ccco2)cc1` (stereo not drawn), the Percent Effect came to 3.7%.
In the case of `CN(C)CC(=O)N1CCCC2(CCC(=O)N(CCc3c[nH]cn3)C2)C1` (stereo not drawn), the Percent Effect is 9.68%.
In the case of `N#Cc1cccc(S(=O)(=O)N2CCCCC2CCN2CCCC2=O)c1` (stereo not drawn), the Percent Effect worked out at 4.17%.
On the same count and under the same terms, for `O=C(NCC(O)c1ccc(F)c(F)c1)c1cccnc1O` (stereo not drawn) the value was 10.4%.
Turning to `Cc1cccc(CN2C(=O)CC[C@@H]3[C@H]2CCN3Cc2ccc(C)s2)n1`, the Percent Effect was -1.06%.
As to `CC(=O)N1CC[C@H]2OCC[C@@]2(C(=O)NCc2ccco2)C1`, the Percent Effect came out at 4.17%.
Same read-out and setting: with `CSC(C)(C)CNC(=O)NC1CCN(C)CC1` the figure was 4.92%.
With `CN(Cc1ncc(-c2ccccc2)o1)CC1CCCN1c1cccnn1` (stereo not drawn), the Percent Effect amounted to 2.86%.
For the compound `Cc1noc([C@H]2C[C@@H]3CCN(CC4CC4)C[C@H]3O2)n1`, the Percent Effect is -1.06%.
Take `O=C(O)c1cc2c(nc1O)CC(c1cccc(Cl)c1)CC2=O` (stereo not drawn): the Percent Effect worked out at 4.23%.
For `COCCCC(=O)NS(=O)(=O)c1ccc2c(c1)OCCCO2`, the Percent Effect came out at 0.493%.
Still for that read-out and setting: for `Cc1nn(C)c(Cl)c1CNCc1cccnc1N1CCOCC1` the value was 9.57%; for `CN(Cc1ccc(F)cc1)CC1(O)CCCN(CC(C)(C)C)C1=O` (stereo not drawn), -7.37%; for `CN(CC(=O)N1CCC(Oc2ccccc2)CC1)c1cnccn1`, 5.94%.
Regarding `CC(=O)N1CCn2c(COCc3csc(C)n3)cnc2C1C` (stereo not drawn), the Percent Effect was -10.4%.
As for `Cc1cc(C)c(CNC(=O)N2CCCC2C(N)=O)c(=O)[nH]1` (stereo not drawn), the Percent Effect turned out to be 5.21%.
For the compound `Cc1ccc(N2CCCC(NCC(=O)NCC3CC3)C2)nn1` (stereo not drawn), the Percent Effect is 7.29%.
The same measure, in the same setting: for `O=C1CC(c2ccc(F)c(F)c2)c2snc(C(=O)O)c2N1` (stereo not drawn) the value was 2.12%.
As for `Cc1nc(-c2ccccc2)sc1C(=O)NCCNc1ncccn1`, the Percent Effect is 6.4%.
As for `CNS(=O)(=O)c1cccc(CNC(=O)c2c(C)nn(C)c2C)c1`, the Percent Effect is -1.04%.
In the case of `Clc1ccc(CN2CCCC(Cn3cncn3)C2)c2ncccc12` (stereo not drawn), the Percent Effect came out at 4.3%.
On to `CCN(CC)Cc1cn2c(n1)CN(C(=O)c1cnccn1)CC2`, for which the Percent Effect is 3.24%.
Regarding `CN(C)C(=O)[C@H]1C[C@@H]2CN(S(=O)(=O)Cc3ccccc3)C[C@H]1O2`, the Percent Effect turned out to be 5.32%.
Regarding `CCc1nc(C2CCCN(C(=O)c3cccc4cn[nH]c34)C2)no1` (stereo not drawn), the Percent Effect came out at 2.97%.
Regarding `CC(C(=O)NCCOc1ccc2c(c1)OCO2)n1cncn1` (stereo not drawn), the Percent Effect came to 6.4%.
Take `CC(C)OCCCNC(=O)CN1CCC(N2CCN(C)C2=O)CC1`: the Percent Effect is -0.493%.
For `CN(C)c1nc2c(c(=O)[nH]1)CCN(C(=O)c1cccc3nccnc13)C2`, the Percent Effect was found to be 8.6%.
